# About 20 (0.6%) of roughly 3,300 compounds were called active.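 The calls were made as follows: active = growth inhibition above 90%, meaning viable cell count cut by more than 90% versus vehicle controls; inactive = growth inhibition below 90%.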 This excerpt belongs to a sample that is enriched for actives.
# Assay: HT29 colon tumor cell growth inhibition, primary screen, imaging, high content imaging, 72 h, CellTiter-Glo (AID 772);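 as to condensed nuclei: condensed means nuclear area below control median minus 1.5 SD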
# Details: HCS imaging cell count, at 10 µM, stronger effect = higher value; for condensed nuclei: measured here: percent cells with condensed nuclei
# [1] = measured here: ATP CellTiter-Glo viability
SMILES,growth inhibition,growth inhibition [1] [%],condensed nuclei [%]
Cc1cc(COc2ccccc2OCCN2CCN(C)CC2)no1,4.14% (inactive),10.2,1.56
O=C(OCC#CCSc1nnc(-c2ccccc2)o1)c1cccs1,38% (inactive),5.5,10.3
CCCCOC(=O)c1ccc(NC(=O)CSc2nncn2C)cc1,11.7% (inactive),-49.6,2.84
CN(C)CC(O)COc1cccc(OCC(O)CN(C)C)c1 (centres undefined),-49% (inactive),-41,5.18
CCOc1cccc(-c2nnc3sc(-c4cc(OC)c(OC)c(OC)c4)nn23)c1,-44.5% (inactive),-50.4,2.45
CC1(C)CC(=O)C(C=NCC(O)c2ccccc2)=C(O)C1 (centres undefined),1.15% (inactive),-3.71,3.13
Cc1ccc(-n2c(=O)c3c4c(sc3n3c(C)nnc23)COC(C(C)C)C4)cc1 (centres undefined),-38% (inactive),-56.1,4.02
CC(C)CCNc1nc2c(cc1C#N)COC(C)(C)C2,12.7% (inactive),2.37,1.81
COC(=O)CC1SC(=O)NC1=O (centres undefined),-1.44% (inactive),-13,4.51
COC(=O)C(NC(=O)c1ccccc1)(Nc1nccs1)C(F)(F)F (centres undefined),60.8% (inactive),20.8,9.01
Cc1ccccc1C(=O)c1ccc2c(c1)n(C)c(=O)n2C,-2.53% (inactive),-7.19,3.03
COc1cc2c(C(=O)N3CCN(c4ccccc4)CC3)c(C)oc2cc1Br,-0.57% (inactive),-11.3,5.92
COC(=O)C(NC(C)=O)(Nc1ccc(Br)cn1)C(F)(F)F (centres undefined),-46.6% (inactive),-39,2.33
Cc1ccc2[nH]c3c(N4CCN(Cc5ccccc5)CC4)ncnc3c2c1,50.9% (inactive),7.07,2.3
Cc1ccc(C2/C(=C(/O)c3cnn(-c4ccccc4)c3C)C(=O)C(=O)N2CCN2CCOCC2)o1 (centres undefined),-41.7% (inactive),-16.4,5.65
Cc1onc(-c2ccccc2Cl)c1C(=O)N1CCN(c2nc3ccccc3s2)CC1,55.9% (inactive),62.8,7.24
CCC(NC(=O)Nc1cc(OC)c(OC)c(OC)c1)(C(F)(F)F)C(F)(F)F,9.36% (inactive),-14.6,2.2
O=C1CC(c2ccccc2)n2nc(NS(=O)(=O)c3ccccc3)nc2N1 (centres undefined),6.12% (inactive),25.8,5.04
O=C1C(=O)N(CCN2CCOCC2)C(c2ccccn2)/C1=C(/O)c1ccc(F)cc1 (centres undefined),-59.2% (inactive),-29.6,3.57
CCCCSc1nc(N)c(C#N)c(-c2cccs2)c1C#N,95.4% (active),86.1,41.7
N#CC1=C(C=Nc2ccccc2O)CCC1,2.22% (inactive),-3.16,1.93
N#C/C(=N\O)c1nc(-c2ccccc2)cs1,-131% (inactive),-49.8,3.16
Cc1ccc(N2C(=O)[C@@H]3[C@H](C2=O)C2CCCN2[C@@H]3C(=O)c2ccccc2)cc1 (some centres undefined),61.8% (inactive),9.87,4.55
Cc1ccc2cc(CN(C(=O)c3ccco3)c3ccccc3C)c(=O)[nH]c2c1,-61.6% (inactive),-59.5,2.77
CC1(C(=O)CSc2n[nH]c(-c3ccccc3Cl)n2)CCC(=O)O1 (centres undefined),-77.2% (inactive),-34.5,2.66

SMILES,growth inhibition,growth inhibition [1] [%],condensed nuclei [%]
COc1ccc2[nH]c(C)c(C(=O)CN3CCN(C(=O)c4ccco4)CC3)c2c1,-20.9% (inactive),-49.5,3.46
CC(C)N=c1cc2n(-c3ccc(Cl)cc3)c3ccccc3nc-2cc1Nc1ccc(Cl)cc1,39.7% (inactive),87,30.8
CNc1nc(C)c(C#N)cc1C(C)=O,82.9% (inactive),37.9,1.85
Fc1ccc2[nH]c3c(N4CCN(Cc5ccc6c(c5)OCO6)CC4)ncnc3c2c1,92% (active),96.7,24.5
CCOC(=O)CSc1nc(NC#N)nc(N(CC)CC)n1,-10.6% (inactive),-34.2,2.47
COCCN(CCOC)C(=O)C12CCC(C)(C(=O)C1)C2(C)C (centres undefined),31.4% (inactive),-4.4,10.7
O=C(CN1C(=O)c2ccccc2S1(=O)=O)NCCSCc1ccco1,36.4% (inactive),6.94,3.38
COc1ccc(CSc2nnc3n(C)c(=O)c4c5c(sc4n23)CCCC5)cc1,-75.3% (inactive),-39.3,2.4
O=C1[C@@H]2[C@H](C(=O)N1n1cnnc1)[C@H]1C=C[C@@H]2C1,-36.7% (inactive),4.74,7.85
Cc1cc(C)cc(CC2CC(=O)N(c3cc(C)on3)C2=O)c1 (centres undefined),2.63% (inactive),-16.1,7.19
COc1cccc(OC)c1OCCN1CCN(C(=O)c2ccco2)CC1,18.1% (inactive),7.71,3.57
O=C(NCCC1=CCCCC1)c1ccc(=O)oc1,45.9% (inactive),19.6,21.8
CC1(C)Cc2c(C#N)c(SCc3nc4ccccc4[nH]3)nc(N3CCOCC3)c2CO1,90.8% (active),83.4,5.26
O=C(c1ccc2c3c(cccc13)C(=O)N(O)C2=O)N1CCCCC1,63.6% (inactive),65.6,16.2
Clc1ccc(-n2ncc3c(NCc4cccs4)ncnc32)cc1,-12.9% (inactive),-9.82,2.28
Cc1cc2c(c(=O)n1CC1CCCO1)C(c1ccc3c(c1)OCO3)C(C#N)=C(N)O2 (centres undefined),-29.9% (inactive),-39,2.84
CCOC(=O)c1ccc(NC(=O)CCC(CC)C(=O)O)cc1 (centres undefined),-26.9% (inactive),-22.9,2.9
Cc1cc(C)nc(N(C#N)CC(=O)N(c2ccccc2)C(C)C)n1,-23.3% (inactive),-17.6,7.69
Cc1cc(C)n(CC2CC(=O)N(c3cc(Cl)cc(Cl)c3)C2=O)n1 (centres undefined),-36.8% (inactive),-33.9,2.19
CCOc1ccc(C2C(C(=O)c3ccc(C)o3)=C(O)C(=O)N2CCN2CCOCC2)cc1OC (centres undefined),-37.5% (inactive),-33.6,4.84
CC(C)Sc1nnc2n(CCc3ccccc3)c(=O)c3c4c(sc3n12)COC(C)(C)C4,0.75% (inactive),-42.2,1.47
C=CCNc1nc(C2(C)CC3(CC(C)(C)OC3=O)C(=O)O2)cs1 (centres undefined),-18.2% (inactive),-56.2,1.83
CN(C)CC(O)COc1ccc(-c2ccc(C#N)cc2)cc1 (centres undefined),90.2% (active),86,7.89
OCCN(CCO)c1ncnc2c1sc1nc(N3CCOCC3)c3c(c12)CCCC3,49.2% (inactive),92.5,17.2
CN1CCN(c2ncnc3c2[nH]c2ccc(F)cc23)CC1,27.9% (inactive),14.8,6.32

SMILES,growth inhibition,growth inhibition [1] [%],condensed nuclei [%]
N#Cc1c(N)nc(SCC(=O)NCCc2ccccc2)c(C#N)c1-c1cccs1,31.9% (inactive),4.22,7.98
Clc1ccc2[nH]c3c(NCCCN4CCOCC4)ncnc3c2c1,88.5% (inactive),96.8,45.3
Oc1ccccc1-c1nc(NCCN2CCOCC2)c2ccccc2n1,30.6% (inactive),94,18.9
Cc1cccc(OCC(=O)N2CCC(N3CCCCCC3)CC2)c1,-20.3% (inactive),-10.7,13.8
COc1ccc(CNc2oc(COc3ccc(Cl)cc3)nc2C#N)cc1,59% (inactive),54.4,24.8
COc1cc2nc(N3CCN(C(=O)C4CCCO4)CC3)nc(N)c2cc1OC (centres undefined),-61.2% (inactive),-20.9,2.06
Cc1ccc(OCc2nnc(NC(=O)c3ccco3)s2)c(C)c1,-8.86% (inactive),-6.84,11.2
CCOC(=O)c1[nH]c2ccc(C)cc2c1N=CN(CC)CC,1.88% (inactive),-13,12.3
CCOC(=O)c1c(SC)nc(SC)c2c1CCC2,-36.8% (inactive),-48,3.12
CC1(C)NC(=O)N(CC(O)COc2ccccc2C(=O)Nc2ccccc2)C1=O (centres undefined),-19.4% (inactive),-40.4,5.25
CC[N+](C)(CC)CCOC(=O)C(O)(c1ccccc1)C1CCCCC1 (centres undefined),-74.7% (inactive),-22.9,4.12
c1ccc2c(c1)[nH]c1c(N3CCSCC3)ncnc12,57.2% (inactive),14.5,5.16
CCOc1ccc2nc(NC(NC(C)=O)(C(=O)OC)C(F)(F)F)sc2c1 (centres undefined),-16.9% (inactive),18.6,3.93
COc1cccc(-c2nnc3sc(-c4ccc(Cl)cc4)nn23)c1,-127% (inactive),-46.5,8.69
Cc1nc(/N=C(\N)Nc2ccccc2)nc2ccccc12,-39.5% (inactive),-11.8,3.28
CCOC(=O)CNS(=O)(=O)c1cc(-c2n[nH]c(=O)c3ccccc23)ccc1C,-38.6% (inactive),-21.1,6.33
Cc1nn2c(-c3ccc(Cl)cc3)nnc2s1,0.82% (inactive),-46.2,2
COC(=O)C1=C(C)N=C2SC(C)C(=O)N2C1/C=C/c1ccccc1OC (centres undefined),-57.1% (inactive),-59.2,1.79
c1ccc(Cc2nnc3n2CCCCC3)cc1,-43.5% (inactive),-46.4,1.7
CN1CCCN=C1COC(=O)C(O)(c1ccccc1)C1CCCCC1 (centres undefined),-62.6% (inactive),-21.5,2.98
Cc1ccc(N2C(=O)C3ON(c4ccccc4)C(c4ccncc4)C3C2=O)c(C)c1 (centres undefined),10.2% (inactive),1.38,8.14
COc1ccccc1C(=O)N1CCCC1(C#N)c1ccccc1 (centres undefined),-76.6% (inactive),-54.8,2.93
Cc1ccc2[nH]c3c(N4CCN(Cc5ccc6c(c5)OCO6)CC4)ncnc3c2c1,73.7% (inactive),96.6,29.9

# Reference: PubChem BioAssay AID772 (SRMLSC, 2007)
